Source: PubChem BioAssay AID933 (National Center for Advancing Translational Sciences (NCATS), 2007)
Inconclusive results are not listed. Entries that show only a call come without a potency. Values without a mark were called inactive. Activity calls are given as the source filed them. Calls come from the whole dose curve; as a rule, active = well fitted activation curve with a large enough effect in the signal ratio, with a control signal flat; inconclusive = small, poorly fitted or top-dose-only effect, or a change in a side signal; inactive = flat fitted curve, though single readings scatter; the % refers to the signal ratio.

Molecular target: Thyrotropin receptor (Homo sapiens) (UniProt P16473)
Sequence (P16473 whole entry, looked up): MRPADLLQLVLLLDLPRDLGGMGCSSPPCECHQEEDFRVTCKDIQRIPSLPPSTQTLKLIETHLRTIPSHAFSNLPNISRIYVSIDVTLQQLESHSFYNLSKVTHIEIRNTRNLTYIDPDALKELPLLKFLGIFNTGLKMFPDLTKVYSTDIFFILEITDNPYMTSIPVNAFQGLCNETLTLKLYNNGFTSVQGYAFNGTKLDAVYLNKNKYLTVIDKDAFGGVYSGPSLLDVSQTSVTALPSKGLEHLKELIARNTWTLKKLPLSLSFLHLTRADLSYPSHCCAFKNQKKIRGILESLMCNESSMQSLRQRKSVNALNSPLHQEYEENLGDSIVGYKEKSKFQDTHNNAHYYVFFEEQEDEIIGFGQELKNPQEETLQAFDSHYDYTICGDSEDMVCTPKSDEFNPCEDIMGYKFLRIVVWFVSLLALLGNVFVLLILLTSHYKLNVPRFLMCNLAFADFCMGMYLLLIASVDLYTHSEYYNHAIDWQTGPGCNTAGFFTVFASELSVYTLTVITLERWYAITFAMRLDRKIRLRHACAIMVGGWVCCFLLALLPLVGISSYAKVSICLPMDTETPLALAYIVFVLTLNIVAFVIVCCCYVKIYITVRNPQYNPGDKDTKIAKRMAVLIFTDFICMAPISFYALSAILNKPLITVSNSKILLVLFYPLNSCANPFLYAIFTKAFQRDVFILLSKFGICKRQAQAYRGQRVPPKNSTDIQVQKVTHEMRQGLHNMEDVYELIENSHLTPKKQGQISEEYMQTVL
Test: Secondary Concentration-Response Assay for Agonists of the Thyroid Stimulating Hormone Receptor: HTRF Activity Detection
Summary of the method: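 cAMP accumulation was detected by antibody-based HTRF, excitation 330 nm, emissions 615 and 660 nm. Compounds acted for 30 min at room temperature on stably TSHR-transfected HEK 293 cells, with phosphodiesterase inhibitor RO 20-1724 (100 uM) in the medium.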
Potency is the fitted concentration of half-maximal effect.

| SMILES | Potency | activation |
| --- | --- | --- |
| O=C1CC(c2ccco2)CC2=C1C(c1cccnc1)n1nc(C(F)(F)F)nc1N2 (configuration not stated) | inactive |  |
| COc1ccc(C2Nc3ccccc3C(=O)N2Cc2ccco2)cc1COc1ccc(F)cc1 (configuration not stated) | inactive |  |
| COc1ccc(C2Nc3ccccc3C(=O)N2Cc2ccccc2)cc1COc1ccc(Cl)cc1 (configuration not stated) | inactive |  |
| COc1cccc2cc(C(=O)N(Cc3cccs3)Cc3cccs3)c(=O)oc12 | inactive |  |
| COc1ccc(C2Nc3ccccc3C(=O)N2Cc2ccccc2)cc1OCc1ccc(NC(C)=O)cc1 (configuration not stated) | inactive |  |
| O=C(COC(=O)C12CC3CC(CC(Br)(C3)C1)C2)NCc1ccco1 | 10 µM (active) |  |
| CCOc1cc(C(=O)N(C)c2ccccc2)cc(OCC)c1OCC |  | 1.28% [at 0.00035 µM] |
| O=C1c2ccccc2NC(c2ccccc2)N1c1ccc(O)cc1 (configuration not stated) | inactive |  |
| Cc1ccccc1-n1nc(C)c2cc(C(=O)N3CCN(S(=O)(=O)c4ccc(F)cc4)CC3)sc21 |  | 0.202% [at 0.00035 µM] |
| O=C1CC(c2ccco2)CC2=C1C(c1ccc(O)cc1)n1nc(C(F)(F)F)nc1N2 (configuration not stated) | inactive |  |
| COc1ccc(N2C(=O)c3ccccc3NC2c2ccc(OC)c(COc3ccccn3)c2)cc1 (configuration not stated) | inactive |  |
| CC1(c2ccccn2)Nc2ccccc2-c2nc3ccccc3n21 (configuration not stated) |  | -0.34% [at 0.00035 µM] |
| COc1ccc(C(=O)N(Cc2ccco2)Cc2cccs2)c(O)c1 | 50.1 µM (active) |  |
| COc1ccc(C2Nc3ccccc3C(=O)N2Cc2ccccc2Cl)cc1COc1ccc(NC(C)=O)cc1 (configuration not stated) | inactive |  |
| Nc1ccccc1C(=O)NCc1ccco1 | inactive |  |
| COCCNC(=O)C(c1ccccc1)N(Cc1cccs1)C(=O)Cn1nnc2ccccc21 (configuration not stated) |  | -0.712% [at 0.00035 µM] |
| Cc1noc(/C=C/c2ccco2)c1S(=O)(=O)N1CCC(C(=O)NCc2ccco2)CC1 |  | -0.595% [at 0.00035 µM] |
